Source: PubChem BioAssay (NCATS)
Inconclusive results are not listed. The source made the active and inactive calls. Unless noted, the call rests on the fitted dose curve; in most records, active means well fitted curve in the direction sought with a large enough effect; inconclusive means small, poorly fitted or top-dose-only effect, or another doubt; inactive means no such curve, though single readings can be large; an effect the other way counts as inactive or inconclusive.

What was measured:
[1] = AP1 Signaling Pathway (AID 357; active means well fitted curve in either direction with a large enough effect, not every such curve was filed as active; further: on the % scale 0 is the no-effect control and ±100 the full control effect); details: ME-180 AP-1-bla reporter, EGF-induced, beta-lactamase ratio, 5 h; at 38 µM (top of the series)
Method in brief: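 ME-180 cells with beta-lactamase reporter under AP-1 response element, stimulated with EC50 EGF; compounds tested in titration series, 5 h at 37 °C. CCF4 substrate added 2.5 h at room temperature; 460/530 nm emission ratio gave %activity and AC50.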

[2] = target: Cytochrome P450 1A2 (Homo sapiens) (UniProt P05177); assay: p450-cyp1a2 (AID 410; calls by dose curve; further: potency means the concentration at half of the fitted maximal effect)
Chain of Cytochrome P450 1A2 (Homo sapiens) (P05177 whole entry, looked up): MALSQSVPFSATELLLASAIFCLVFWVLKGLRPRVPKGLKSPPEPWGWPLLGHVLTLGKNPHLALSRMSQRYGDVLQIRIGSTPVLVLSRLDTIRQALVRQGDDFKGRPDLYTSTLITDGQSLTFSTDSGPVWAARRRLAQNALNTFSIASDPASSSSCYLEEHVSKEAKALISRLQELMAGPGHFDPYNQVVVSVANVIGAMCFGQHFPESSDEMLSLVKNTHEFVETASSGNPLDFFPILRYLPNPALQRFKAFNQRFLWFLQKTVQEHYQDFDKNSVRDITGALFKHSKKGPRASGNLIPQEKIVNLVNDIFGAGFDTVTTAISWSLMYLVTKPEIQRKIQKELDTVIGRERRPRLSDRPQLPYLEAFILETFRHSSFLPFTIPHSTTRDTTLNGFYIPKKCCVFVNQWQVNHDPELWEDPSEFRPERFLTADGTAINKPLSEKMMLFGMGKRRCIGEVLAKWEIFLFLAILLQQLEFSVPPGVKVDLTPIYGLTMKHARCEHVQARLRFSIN
Method in brief: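 20nM CYP1A2, 100uM Luciferin-ME (=Km), 100mM KPO4; cpd 10 min RT; +NADPH regen, 60 min RT; stop/detect 20 min; luminescence. Normalized to furafylline 57 uM = full inhibition.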

[3] = Stat Signaling Pathway (AID 446; active means well fitted curve in either direction with a large enough effect, not every such curve was filed as active;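 further: ME-180 cervical cancer cells given 40 pM IL-6 alongside compound; SIE-controlled beta-lactamase reporter measured as 460/530 nm FRET emission ratio; on the % scale 0 is the no-effect control and ±100 the full control effect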); details: ME-180 (cervical carcinoma) SIE beta-lactamase reporter, IL-6 stimulated, 5 h; at 38 µM (top of the series)
Method in brief: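 Emission at 460 and 530 nm (excitation 405 nm) reports SIE-controlled beta-lactamase in ME-180 cells. Cells received compound with 40 pM IL-6 for 5 hrs at 37 C; data scaled between 300 pM IL-6 and 125 nM JAK-inhibitor controls.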

[4] = target: Glucocorticoid receptor (Homo sapiens) (UniProt P04150); assay: GR-GFP Redistribution (AID 450;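 active means compounds whose dose series gives a full or clear partial fitted curve of increased nuclear translocation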; further: potency means the concentration at half of the fitted maximal effect); details: U2OS GR-GFP nuclear translocation, laser cytometry, 2 h
Chain of Glucocorticoid receptor (Homo sapiens) (P04150 whole entry, looked up): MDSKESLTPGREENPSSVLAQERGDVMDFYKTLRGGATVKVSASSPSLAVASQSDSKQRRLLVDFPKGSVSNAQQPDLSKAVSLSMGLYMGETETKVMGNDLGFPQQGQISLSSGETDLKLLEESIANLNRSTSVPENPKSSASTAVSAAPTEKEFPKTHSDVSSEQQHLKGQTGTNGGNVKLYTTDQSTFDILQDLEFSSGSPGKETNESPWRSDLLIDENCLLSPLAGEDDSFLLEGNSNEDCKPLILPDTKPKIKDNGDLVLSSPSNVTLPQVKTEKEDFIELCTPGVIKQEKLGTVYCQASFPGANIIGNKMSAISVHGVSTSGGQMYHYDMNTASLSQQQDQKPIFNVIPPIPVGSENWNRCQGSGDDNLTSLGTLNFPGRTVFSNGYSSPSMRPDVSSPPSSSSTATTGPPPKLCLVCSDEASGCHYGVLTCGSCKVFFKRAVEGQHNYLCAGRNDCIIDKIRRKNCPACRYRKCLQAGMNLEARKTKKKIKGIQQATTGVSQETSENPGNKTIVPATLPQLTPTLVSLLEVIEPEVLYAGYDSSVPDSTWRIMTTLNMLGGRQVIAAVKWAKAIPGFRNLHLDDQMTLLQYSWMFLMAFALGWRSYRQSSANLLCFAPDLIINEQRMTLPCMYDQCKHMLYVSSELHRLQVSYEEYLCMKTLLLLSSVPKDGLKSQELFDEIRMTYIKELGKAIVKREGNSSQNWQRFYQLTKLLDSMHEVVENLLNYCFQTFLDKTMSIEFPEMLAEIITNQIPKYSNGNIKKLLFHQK

[5] = target: Mitogen-activated protein kinase 10 (Mus musculus) (UniProt Q61831); assay: JNK3 AlphaScreen Assay (AID 530; active means well fitted curve in either direction with a large enough effect, not every such curve was filed as active;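 further: kinase came from lysate of stimulated human HepG2 cells; signal reports phosphorylation of biotinylated GST-cJun 1-79 at Ser73 with 10 µM ATP; on the % scale 0 is the no-effect control and ±100 the full control effect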)
Method in brief: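 Kinase buffer: 20 mM Tris-HCl pH 7.6, 10 mM MgCl2, 1 mM DTT, 0.1 mM Na3VO4, 0.01% Tween-20; ATP 10 uM. Substrate biotin-GST-cJun(1-79), enzyme from activated HepG2 lysates. Detection by Ser73 phospho-antibody AlphaScreen.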

[6] = target: 3',5'-cyclic-AMP phosphodiesterase 4B (Homo sapiens) (UniProt Q07343); assay: qHTS Assay for Inhibitors of PDE-IV (AID 607; active means well fitted activation curve with a large enough effect in the main read-out, with a control signal flat, not every such curve was filed as active; further: % of control where 0% means no effect)
Chain of 3',5'-cyclic-AMP phosphodiesterase 4B (Homo sapiens) (Q07343 whole entry, looked up): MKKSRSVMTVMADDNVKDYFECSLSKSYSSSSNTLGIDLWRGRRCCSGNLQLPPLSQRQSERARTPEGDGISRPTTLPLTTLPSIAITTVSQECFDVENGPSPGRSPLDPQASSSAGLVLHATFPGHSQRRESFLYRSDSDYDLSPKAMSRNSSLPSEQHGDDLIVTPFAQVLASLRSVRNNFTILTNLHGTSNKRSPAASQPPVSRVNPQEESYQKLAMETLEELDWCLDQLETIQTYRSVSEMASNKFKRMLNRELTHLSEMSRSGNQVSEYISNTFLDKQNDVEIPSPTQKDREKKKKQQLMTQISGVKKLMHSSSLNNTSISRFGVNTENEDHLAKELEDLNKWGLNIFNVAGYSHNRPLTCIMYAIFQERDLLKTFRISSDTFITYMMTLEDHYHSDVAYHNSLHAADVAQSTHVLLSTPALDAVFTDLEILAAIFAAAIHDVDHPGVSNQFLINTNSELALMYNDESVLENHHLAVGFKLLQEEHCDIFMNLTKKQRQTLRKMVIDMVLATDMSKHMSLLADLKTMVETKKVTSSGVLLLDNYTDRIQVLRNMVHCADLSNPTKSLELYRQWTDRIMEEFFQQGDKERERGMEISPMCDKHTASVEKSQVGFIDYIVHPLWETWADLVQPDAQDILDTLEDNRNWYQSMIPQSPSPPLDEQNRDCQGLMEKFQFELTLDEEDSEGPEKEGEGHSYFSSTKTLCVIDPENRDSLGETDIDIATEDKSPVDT
Method in brief: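 The readout is membrane depolarisation from a cAMP-sensing CNG channel, detected with a potential dye at ex 535/em 590. Cells were HEK293-derived (endogenous PDE-IV) at 1000 cells/well, titrated up to 22.9 uM final.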

[7] = target: Guanine nucleotide-binding protein G(i) subunit alpha-1 (Homo sapiens) (UniProt P63096); assay: qHTS Assay for Inhibitors of RGS12 GoLoco Motif Activity (Green Fluorophore) (AID 879);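 further: 0% = labeled peptide with Gαi1 and full inhibition = labeled peptide alone without protein; negative values mean loss of peptide binding seen as reduced polarization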
Chain of Guanine nucleotide-binding protein G(i) subunit alpha-1 (Homo sapiens) (P63096 whole entry, looked up): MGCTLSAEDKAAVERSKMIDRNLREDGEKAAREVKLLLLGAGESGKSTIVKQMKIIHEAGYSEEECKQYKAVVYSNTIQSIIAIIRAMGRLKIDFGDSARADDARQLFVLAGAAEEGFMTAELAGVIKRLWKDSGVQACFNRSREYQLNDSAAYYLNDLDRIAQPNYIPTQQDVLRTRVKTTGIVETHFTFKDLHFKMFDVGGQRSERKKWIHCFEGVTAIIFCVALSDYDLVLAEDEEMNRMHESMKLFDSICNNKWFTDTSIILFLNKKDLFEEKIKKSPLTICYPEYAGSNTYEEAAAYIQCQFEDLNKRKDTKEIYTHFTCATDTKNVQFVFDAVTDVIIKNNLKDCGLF
Method in brief: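 A drop in FITC polarization marked displacement of the FITC-tagged RGS12 GoLoco peptide (10 nM) from Gαi1 (50 nM). Compounds were incubated 10 min at room temperature in Tris pH 7.5 buffer containing 150 mM NaCl, 0.1 mM GDP and 0.05% NP40; unlabeled peptide titration served as control.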

[8] = target: Cytochrome P450 3A4 (Homo sapiens) (UniProt P08684); assay: qHTS Assay for Activators of Cytochrome P450 3A4 (AID 885); further: nearly all actives have a fitted effect of over 65% in size
Chain of Cytochrome P450 3A4 (Homo sapiens) (P08684 whole entry, looked up): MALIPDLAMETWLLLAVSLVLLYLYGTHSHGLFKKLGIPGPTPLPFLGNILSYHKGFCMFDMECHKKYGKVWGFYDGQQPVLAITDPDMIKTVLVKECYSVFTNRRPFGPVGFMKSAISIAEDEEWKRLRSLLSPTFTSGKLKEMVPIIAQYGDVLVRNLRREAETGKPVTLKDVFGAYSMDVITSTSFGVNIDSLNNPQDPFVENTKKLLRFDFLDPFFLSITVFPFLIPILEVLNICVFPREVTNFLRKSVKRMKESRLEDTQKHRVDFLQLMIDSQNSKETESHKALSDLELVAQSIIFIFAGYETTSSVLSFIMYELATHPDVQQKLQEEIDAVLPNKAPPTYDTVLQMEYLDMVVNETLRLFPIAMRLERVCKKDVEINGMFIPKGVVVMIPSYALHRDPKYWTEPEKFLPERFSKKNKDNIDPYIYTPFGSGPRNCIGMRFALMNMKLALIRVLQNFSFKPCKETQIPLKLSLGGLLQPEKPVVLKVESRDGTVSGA
Method in brief: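 Activators are scored by enhanced luminescence from CYP3A4 conversion of luciferin-PPXE (25uM, equal to KM) to luciferin, after 60 min at RT with an NADPH-regenerating system.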

[9] = qHTS Assay for Identification of Small Molecule Agonists for Thrombopoietin (TPO) Signaling Pathway (AID 917); further: on the % scale 0 is the no-effect control and ±100 the full control effect
Method in brief: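 Cell-based luciferase reporter screen. Mouse Ba/F3 line stably expressing human TPO receptor; IL-3 removed overnight before plating. Co-treatment with compound and EC50 TPO (26 pM), 24 hrs at 37 C, then luminescence.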

[10] = target: Muscarinic acetylcholine receptor M1 (Rattus norvegicus) (UniProt P08482); assay: qHTS Assay for Antagonists of Acetylcholine Muscarinic M1 Receptor: Measurement of IP-One Response (AID 944); further: nearly all actives have a fitted effect of over 75% in size
Chain of Muscarinic acetylcholine receptor M1 (Rattus norvegicus) (P08482 whole entry, looked up): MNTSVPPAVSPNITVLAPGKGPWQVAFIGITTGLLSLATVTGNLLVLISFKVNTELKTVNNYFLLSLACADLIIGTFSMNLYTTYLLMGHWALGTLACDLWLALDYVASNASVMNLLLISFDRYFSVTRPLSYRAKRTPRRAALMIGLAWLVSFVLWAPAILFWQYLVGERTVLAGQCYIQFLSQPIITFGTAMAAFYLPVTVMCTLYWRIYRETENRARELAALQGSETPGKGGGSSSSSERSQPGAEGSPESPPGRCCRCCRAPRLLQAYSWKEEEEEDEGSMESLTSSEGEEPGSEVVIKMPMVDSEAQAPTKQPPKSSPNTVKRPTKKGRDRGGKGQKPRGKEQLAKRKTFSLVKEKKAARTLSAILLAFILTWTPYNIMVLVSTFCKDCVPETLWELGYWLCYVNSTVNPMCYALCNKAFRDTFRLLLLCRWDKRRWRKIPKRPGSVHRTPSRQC
Method in brief: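 Read-out: HTRF competition between d2-IP1 and Eu-cryptate anti-IP1 antibody, emission 620 and 665 nm. Stimulus was carbachol, EC80 (200 nM), for 30 min in M1-CHO cells (rat receptor), after 10 min compound pre-treatment.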

[11] = target: Pyruvate kinase (Leishmania mexicana) (UniProt Q27686); assay: qHTS Validation Assay for Inhibitors of Leishmania Mexicana Pyruvate Kinase (AID 945);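 further: 0% = DMSO only neutral control wells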
Chain of Pyruvate kinase (Leishmania mexicana) (Q27686 2-499 E452W): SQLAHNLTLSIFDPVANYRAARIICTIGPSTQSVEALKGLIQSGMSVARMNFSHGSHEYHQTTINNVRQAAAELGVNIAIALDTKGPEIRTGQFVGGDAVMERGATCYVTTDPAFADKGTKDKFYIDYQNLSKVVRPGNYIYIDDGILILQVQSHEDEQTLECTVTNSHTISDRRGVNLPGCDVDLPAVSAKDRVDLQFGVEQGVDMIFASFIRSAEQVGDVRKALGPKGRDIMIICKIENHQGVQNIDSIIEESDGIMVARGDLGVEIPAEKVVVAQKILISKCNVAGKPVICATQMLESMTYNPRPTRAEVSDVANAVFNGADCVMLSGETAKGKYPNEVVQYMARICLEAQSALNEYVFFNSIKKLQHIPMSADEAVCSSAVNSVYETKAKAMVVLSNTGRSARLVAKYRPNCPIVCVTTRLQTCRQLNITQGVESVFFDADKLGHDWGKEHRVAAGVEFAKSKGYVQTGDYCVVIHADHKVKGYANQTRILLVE
Method in brief: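 Eight-point qHTS titrations in triplicate, data normalized to DMSO neutral control. Reaction: 0.2 nM LmPYK E451W mutant, 0.5 mM PEP, 0.1 mM ADP, 7 mM MgCl2, pH 7.2, one hour at room temperature; luminescent ATP detection.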

[12] = target: Pyruvate kinase PKM (Homo sapiens) (UniProt P14618); assay: qHTS Assay for Activators of Human Muscle Pyruvate Kinase (AID 954; active means well fitted curve in the direction sought with a large enough effect, not every such curve was filed as active;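 further: 0% = uninhibited enzyme and -100% = no enzyme or full thiadiazolimine inhibition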)
Chain of Pyruvate kinase PKM (Homo sapiens) (P14618 whole entry, looked up): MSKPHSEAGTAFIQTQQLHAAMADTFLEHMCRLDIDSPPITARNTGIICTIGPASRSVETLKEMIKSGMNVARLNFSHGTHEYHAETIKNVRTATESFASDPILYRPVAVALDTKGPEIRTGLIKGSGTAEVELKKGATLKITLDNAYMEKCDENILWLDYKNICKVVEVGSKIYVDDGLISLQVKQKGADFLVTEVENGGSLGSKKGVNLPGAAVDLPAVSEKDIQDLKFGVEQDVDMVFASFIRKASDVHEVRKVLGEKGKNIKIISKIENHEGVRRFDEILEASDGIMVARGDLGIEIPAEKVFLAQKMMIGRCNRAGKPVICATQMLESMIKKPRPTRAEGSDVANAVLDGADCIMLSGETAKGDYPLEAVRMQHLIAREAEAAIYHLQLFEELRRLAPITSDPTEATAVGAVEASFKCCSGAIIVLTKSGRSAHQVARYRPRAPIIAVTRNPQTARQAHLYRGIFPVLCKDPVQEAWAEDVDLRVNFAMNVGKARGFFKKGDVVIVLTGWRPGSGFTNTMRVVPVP
Method in brief: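 PKM2, human, >95% pure, 0.1 nM; PEP 0.5 mM (Km), ADP 0.1 mM; 50 mM imidazole pH 7.2, 50 mM KCl, 0.01% Tween 20, 0.05% BSA; 1 h RT; luciferase luminescence readout.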

[13] = target: alpha-glucosidase (Oryza sativa, rice) (UniProt Q653V4); assay: Counterscreen for Glucocerebrosidase Inhibitors: qHTS Assay for Rice alpha-Glucosidase at pH 5.0 (AID 997);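 further: 0% = full activity with enzyme and -100% = basal without enzyme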
Method in brief: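 Endpoint fluorogenic assay at pH 5.0: compounds (0.7 nM to 77 uM) titrated against 4 nM rice enzyme and 400 uM 4-MU-alpha-glucoside for 20 min at room temperature; NaOH/glycine stop, read ex 365/em 440 nm, Hill-fitted AC50.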

[14] = Validation of Assay for Modulators of Lamin A Splicing (AID 1459; active means well fitted curve in the direction sought with a large enough effect in the signal ratio; the % refers to the signal ratio;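 further: cells exposed to compound for two days before reading; 0% is about no effect; ratio rise marks activators and ratio drop marks inhibitors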)
Method in brief: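 HeLa S3 lamin A-EGFP/DsRed2 stable clone, 600 cells/well, Opti-MEM 2% FBS; compounds by pin tool; 48 hrs, 37 °C/5% CO2; Acumen 488 nm scan, objects 10-100 um; GFP/RFP intensity ratio.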

[15] = target: DNA repair nuclease/redox regulator APEX1 (Homo sapiens) (UniProt P27695); assay: qHTS Validation Assay for Inhibitors of the Human Apurinic/apyrimidinic Endonuclease 1 (APE1) (AID 1705)
Chain of DNA repair nuclease/redox regulator APEX1 (Homo sapiens) (P27695 whole entry, looked up): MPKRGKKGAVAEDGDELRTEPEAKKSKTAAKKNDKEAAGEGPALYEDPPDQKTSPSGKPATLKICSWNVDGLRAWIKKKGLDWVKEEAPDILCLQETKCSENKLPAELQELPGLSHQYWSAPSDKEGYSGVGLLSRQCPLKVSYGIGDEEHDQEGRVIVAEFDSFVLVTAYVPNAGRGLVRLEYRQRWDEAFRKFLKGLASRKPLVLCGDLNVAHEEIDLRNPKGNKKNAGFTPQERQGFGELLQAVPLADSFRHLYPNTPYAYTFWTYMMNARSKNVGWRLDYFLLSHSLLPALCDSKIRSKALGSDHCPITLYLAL
Method in brief: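 qHTS, 1536-well. APE1 + cpd 15 min RT → 50 nM TAMRA/BHQ-2 THF-abasic dsDNA substrate → kinetic fluorescence, 3 reads/60 s; delta(read3−read1) = reaction progress. No-enzyme buffer = negative control.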

[16] = Counterscreen for APE1 Inhibitors: Fluorescent Dye Displacement Validation Assay (AID 1707);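 further: plate controls were ThO with dsDNA and no compound for no effect and ThO without dsDNA for full effect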
Method in brief: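 Endpoint fluorescence read at 480 nm excitation / 540 nm emission; DNA-binding compounds lower signal by displacing 250 nM Thiazole Orange from 50 nM dsDNA containing a tetrahydrofuran abasic site, Tris-HCl pH7.5 buffer with NaCl and MgCl2.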

[17] = qHTS for differential inhibitors of proliferation of Plasmodium falciparum line 7G8 (AID 1815);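 further: potency means the concentration at half of the fitted maximal effect; parasite growth measured after three days of incubation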
[18] = qHTS for differential inhibitors of proliferation of Plasmodium falciparum line D10 (AID 1877);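 further: parasites grown with compound for 72 h before DNA staining; plate controls were vehicle wells for no effect and reference inhibitor wells for full effect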
[19] = qHTS for differential inhibitors of proliferation of Plasmodium falciparum line Dd2 (AID 1882); details: Potency: Plasmodium falciparum Dd2 proliferation inhibition;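 further: compound exposure of 72 h on infected erythrocytes; plate controls were DMSO vehicle for no effect and 0.29 µM artemisinin for full effect; nearly all actives have a fitted effect of over 65% in size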
Method in brief: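 RBC culture, 0.3% parasitemia / 2.5% Hct final; cpd added by pin tool in DMSO; 72 h, 37 C, 5% CO2; lysis buffer + SYBR Green I, o/n RT dark; FI 485/535; norm. to artemisinin 0.29 uM and DMSO.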

CC(C)=CCC/C(C)=C/CC/C(C)=C/CSc1ccccc1C(=O)O
active: Potency [2] 12.6 µM | Potency [17] 11.2 µM
inactive: activity change, negative = inhibition [1] 14.1% | activity, negative = inhibition [3] 1.75% | Potency [4] > 46 µM | Potency [5] | Potency [6] | outcome [7] | Potency [8] | Potency [9] | Potency [10] | Potency [11] | outcome [12] | outcome [13] | outcome [14] | Potency [15] | Potency [16] | Potency [18] | Potency [19]
